Drawing on ChEMBL document CHEMBL1961873, “Compounds: GSK PKIS; Assays: Nanosyn kinase panel” (2012), this text covers inhibition for two compounds.

Assay [1] concerns the target T1, Inhibitor of nuclear factor kappa-B kinase subunit epsilon (Homo sapiens) (UniProt Q14164).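 Note: reported values are averaged percent inhibition figures against human IKKε.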
T1 sequence (whole entry): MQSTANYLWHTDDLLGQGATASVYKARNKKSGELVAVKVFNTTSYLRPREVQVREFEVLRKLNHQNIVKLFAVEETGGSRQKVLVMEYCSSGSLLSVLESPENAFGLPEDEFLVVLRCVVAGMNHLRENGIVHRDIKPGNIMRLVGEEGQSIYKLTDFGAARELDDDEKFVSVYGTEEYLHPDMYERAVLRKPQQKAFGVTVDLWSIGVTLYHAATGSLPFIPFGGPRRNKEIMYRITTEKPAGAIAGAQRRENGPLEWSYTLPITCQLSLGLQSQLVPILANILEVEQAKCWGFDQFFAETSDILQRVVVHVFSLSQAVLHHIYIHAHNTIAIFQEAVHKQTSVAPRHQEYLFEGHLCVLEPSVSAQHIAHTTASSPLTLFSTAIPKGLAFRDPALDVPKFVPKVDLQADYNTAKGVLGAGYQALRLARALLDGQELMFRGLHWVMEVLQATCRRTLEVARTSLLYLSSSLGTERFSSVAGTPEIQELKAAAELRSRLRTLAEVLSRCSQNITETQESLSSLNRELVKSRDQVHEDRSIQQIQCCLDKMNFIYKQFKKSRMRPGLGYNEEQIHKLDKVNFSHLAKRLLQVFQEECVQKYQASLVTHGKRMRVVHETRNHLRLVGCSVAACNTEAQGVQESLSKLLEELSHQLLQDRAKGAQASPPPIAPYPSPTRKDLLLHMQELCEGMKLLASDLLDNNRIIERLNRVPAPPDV
The settings on record: at 1 µM.

In assay [2] the target is T2, Serine/threonine-protein kinase Nek1 (Homo sapiens) (UniProt Q96PY6).
T2 sequence (whole entry): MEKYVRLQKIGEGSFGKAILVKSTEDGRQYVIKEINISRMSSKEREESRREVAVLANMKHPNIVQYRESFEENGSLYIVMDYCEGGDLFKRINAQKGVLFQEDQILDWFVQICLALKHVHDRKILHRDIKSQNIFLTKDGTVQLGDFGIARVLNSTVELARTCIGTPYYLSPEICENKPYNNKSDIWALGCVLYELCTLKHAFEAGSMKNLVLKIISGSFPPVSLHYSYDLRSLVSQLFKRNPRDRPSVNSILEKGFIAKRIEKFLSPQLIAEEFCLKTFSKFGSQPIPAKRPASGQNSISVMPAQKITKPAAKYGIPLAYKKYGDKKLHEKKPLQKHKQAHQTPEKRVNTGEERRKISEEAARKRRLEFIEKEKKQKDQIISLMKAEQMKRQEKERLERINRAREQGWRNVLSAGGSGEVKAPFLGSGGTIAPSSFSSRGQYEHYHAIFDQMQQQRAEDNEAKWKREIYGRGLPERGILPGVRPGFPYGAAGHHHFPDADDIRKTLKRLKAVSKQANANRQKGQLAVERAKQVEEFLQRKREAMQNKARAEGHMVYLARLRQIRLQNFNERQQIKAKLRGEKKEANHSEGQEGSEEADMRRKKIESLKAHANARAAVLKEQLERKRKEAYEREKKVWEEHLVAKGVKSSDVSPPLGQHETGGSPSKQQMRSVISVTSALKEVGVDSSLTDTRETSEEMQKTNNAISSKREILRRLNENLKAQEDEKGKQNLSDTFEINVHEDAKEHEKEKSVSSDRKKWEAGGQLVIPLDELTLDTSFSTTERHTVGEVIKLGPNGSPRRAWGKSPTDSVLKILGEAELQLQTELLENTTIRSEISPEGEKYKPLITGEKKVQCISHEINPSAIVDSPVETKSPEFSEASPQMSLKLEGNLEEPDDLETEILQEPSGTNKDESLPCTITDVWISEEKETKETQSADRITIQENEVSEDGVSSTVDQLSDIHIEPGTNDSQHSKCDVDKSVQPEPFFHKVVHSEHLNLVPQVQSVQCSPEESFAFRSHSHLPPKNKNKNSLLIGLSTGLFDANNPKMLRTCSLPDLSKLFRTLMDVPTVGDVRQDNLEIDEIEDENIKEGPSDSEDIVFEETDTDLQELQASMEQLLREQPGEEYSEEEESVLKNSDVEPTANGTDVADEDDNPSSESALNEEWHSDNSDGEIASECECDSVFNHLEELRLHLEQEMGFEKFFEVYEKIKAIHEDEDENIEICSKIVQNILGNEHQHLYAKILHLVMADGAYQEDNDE
To be noted: at 0.1 µM.

Assay [3] has as its target T2, Serine/threonine-protein kinase Nek1 (Homo sapiens). The settings on record: at 1 µM.
For assay [4], the target named is T3, Serine/threonine-protein kinase Nek2 (Homo sapiens) (UniProt P51955).
T3 sequence (whole entry): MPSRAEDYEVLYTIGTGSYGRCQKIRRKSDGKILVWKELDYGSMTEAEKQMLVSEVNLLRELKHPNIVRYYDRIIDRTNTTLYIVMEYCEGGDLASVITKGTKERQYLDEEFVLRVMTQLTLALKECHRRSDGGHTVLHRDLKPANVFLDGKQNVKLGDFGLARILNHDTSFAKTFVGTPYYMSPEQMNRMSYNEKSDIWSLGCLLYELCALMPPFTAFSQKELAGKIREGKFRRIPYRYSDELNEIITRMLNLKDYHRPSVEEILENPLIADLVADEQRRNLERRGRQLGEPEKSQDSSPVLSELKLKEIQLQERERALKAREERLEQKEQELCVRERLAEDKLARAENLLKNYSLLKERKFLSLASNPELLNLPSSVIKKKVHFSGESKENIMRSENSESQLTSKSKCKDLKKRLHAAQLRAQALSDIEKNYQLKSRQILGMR
The settings on record: at 0.1 µM.

For assay [5], the target named is T3, Serine/threonine-protein kinase Nek2 (Homo sapiens). The settings on record: at 1 µM.
Assay [6] has as its target Serine/threonine-protein kinase Nek6 (Homo sapiens) (UniProt Q9HC98). The settings on record: at 0.1 µM.
For assay [7] the target is unchanged. To be noted: at 1 µM.
The target of assay [8] is Serine/threonine-protein kinase Nek7 (Homo sapiens) (UniProt Q8TDX7). To be noted: at 0.1 µM.
Assay [9] has the same target. The settings on record: at 1 µM.
For assay [10], the target named is T4, Serine/threonine-protein kinase Nek9 (Homo sapiens) (UniProt Q8TD19).
T4 sequence (whole entry): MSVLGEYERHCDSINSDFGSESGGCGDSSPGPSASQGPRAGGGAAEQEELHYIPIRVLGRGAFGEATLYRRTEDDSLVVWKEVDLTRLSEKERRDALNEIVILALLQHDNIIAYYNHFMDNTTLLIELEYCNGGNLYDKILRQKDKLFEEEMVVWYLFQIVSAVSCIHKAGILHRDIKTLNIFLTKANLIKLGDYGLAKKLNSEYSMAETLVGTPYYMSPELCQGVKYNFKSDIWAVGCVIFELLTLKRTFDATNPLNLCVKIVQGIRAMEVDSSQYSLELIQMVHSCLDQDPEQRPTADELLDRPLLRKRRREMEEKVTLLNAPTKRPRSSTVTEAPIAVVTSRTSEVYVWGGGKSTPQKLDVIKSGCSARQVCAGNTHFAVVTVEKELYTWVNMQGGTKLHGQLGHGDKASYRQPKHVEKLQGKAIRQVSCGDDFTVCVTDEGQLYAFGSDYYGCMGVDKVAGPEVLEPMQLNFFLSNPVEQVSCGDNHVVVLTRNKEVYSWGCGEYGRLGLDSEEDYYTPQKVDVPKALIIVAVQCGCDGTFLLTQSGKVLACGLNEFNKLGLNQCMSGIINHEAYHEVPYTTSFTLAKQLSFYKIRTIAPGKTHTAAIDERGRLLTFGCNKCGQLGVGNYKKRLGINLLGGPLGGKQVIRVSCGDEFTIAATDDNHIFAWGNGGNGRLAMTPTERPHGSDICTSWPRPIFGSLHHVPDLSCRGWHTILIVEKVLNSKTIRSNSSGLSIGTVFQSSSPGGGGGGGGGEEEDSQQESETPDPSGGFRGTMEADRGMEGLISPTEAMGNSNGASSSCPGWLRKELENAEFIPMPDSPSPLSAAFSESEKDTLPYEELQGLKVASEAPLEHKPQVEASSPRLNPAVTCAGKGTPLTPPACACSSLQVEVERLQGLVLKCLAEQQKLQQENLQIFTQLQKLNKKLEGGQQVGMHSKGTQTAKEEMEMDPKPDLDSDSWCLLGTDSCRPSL
To be noted: at 0.1 µM.

Assay [11] addresses T4, Serine/threonine-protein kinase Nek9 (Homo sapiens). To be noted: at 1 µM.
Assay [12] has as its target Serine/threonine-protein kinase PLK1 (Homo sapiens) (UniProt P53350). The settings on record: at 0.1 µM.
Assay [13] shares this target. The settings on record: at 1 µM.
In assay [14] the target is T5, Dual specificity protein kinase TTK (Homo sapiens) (UniProt P33981).
T5 sequence (whole entry): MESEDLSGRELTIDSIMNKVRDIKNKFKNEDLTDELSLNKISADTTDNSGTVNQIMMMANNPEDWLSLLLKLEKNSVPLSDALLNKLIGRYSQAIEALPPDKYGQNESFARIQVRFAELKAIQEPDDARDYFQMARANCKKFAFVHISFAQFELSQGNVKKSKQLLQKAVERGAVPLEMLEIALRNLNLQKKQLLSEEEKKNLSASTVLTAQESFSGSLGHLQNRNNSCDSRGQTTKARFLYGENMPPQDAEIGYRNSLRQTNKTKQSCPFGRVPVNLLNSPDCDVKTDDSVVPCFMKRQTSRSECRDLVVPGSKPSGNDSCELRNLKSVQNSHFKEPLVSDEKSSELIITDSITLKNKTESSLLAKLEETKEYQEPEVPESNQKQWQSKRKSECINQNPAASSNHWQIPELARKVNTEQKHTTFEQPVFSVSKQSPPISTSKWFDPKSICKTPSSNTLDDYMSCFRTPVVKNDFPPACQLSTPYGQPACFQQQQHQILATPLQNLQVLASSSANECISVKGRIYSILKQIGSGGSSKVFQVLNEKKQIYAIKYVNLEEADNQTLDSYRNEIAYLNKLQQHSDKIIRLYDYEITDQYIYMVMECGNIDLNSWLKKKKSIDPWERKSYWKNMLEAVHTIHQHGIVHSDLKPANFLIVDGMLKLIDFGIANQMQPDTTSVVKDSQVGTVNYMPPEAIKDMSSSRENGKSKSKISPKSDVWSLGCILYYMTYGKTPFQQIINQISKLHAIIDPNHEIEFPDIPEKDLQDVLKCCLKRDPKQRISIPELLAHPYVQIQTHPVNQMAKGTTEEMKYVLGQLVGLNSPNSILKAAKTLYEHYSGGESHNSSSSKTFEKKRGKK
The settings on record: at 0.1 µM.

Assay [15] has as its system T6, Receptor-type tyrosine-protein kinase FLT3 (Homo sapiens), P36888 [D835Y].
T6 sequence (whole entry): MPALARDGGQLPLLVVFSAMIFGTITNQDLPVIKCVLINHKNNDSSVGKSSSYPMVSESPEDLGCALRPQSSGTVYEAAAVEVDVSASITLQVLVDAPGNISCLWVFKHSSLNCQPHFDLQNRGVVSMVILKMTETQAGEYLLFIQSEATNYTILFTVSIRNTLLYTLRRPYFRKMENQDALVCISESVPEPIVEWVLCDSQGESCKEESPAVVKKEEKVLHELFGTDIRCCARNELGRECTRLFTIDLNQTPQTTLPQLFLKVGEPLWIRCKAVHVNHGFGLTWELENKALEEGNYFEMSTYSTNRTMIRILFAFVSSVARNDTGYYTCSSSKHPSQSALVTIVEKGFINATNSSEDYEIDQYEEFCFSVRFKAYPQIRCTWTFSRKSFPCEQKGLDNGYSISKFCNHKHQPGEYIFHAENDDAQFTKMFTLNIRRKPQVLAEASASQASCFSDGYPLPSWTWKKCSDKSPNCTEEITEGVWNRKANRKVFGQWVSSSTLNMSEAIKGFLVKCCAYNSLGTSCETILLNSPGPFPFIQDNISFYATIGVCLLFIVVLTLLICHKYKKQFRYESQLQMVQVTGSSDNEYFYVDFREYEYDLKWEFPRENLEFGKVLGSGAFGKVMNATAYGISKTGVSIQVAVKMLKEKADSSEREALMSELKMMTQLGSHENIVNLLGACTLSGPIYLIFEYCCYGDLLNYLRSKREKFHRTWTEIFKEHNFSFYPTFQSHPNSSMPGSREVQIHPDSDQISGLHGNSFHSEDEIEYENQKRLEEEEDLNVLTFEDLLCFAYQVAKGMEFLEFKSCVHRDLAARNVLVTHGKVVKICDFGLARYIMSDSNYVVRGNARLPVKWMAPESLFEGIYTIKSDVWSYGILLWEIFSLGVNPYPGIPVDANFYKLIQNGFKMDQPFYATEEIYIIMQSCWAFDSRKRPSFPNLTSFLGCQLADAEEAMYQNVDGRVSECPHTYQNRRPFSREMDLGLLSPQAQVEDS
The settings on record: at 1 µM.

Assay [16] deals with Vascular endothelial growth factor receptor 3 (Homo sapiens) (UniProt P35916). To be noted: at 0.1 µM.
Assay [17] has the same target. The settings on record: at 1 µM.
Assay [18] deals with Macrophage colony-stimulating factor 1 receptor (Homo sapiens) (UniProt P07333). To be noted: at 0.1 µM.
Assay [19] shares this target. The settings on record: at 1 µM.
Assay [20] has as its target Tyrosine-protein kinase Fyn (Homo sapiens) (UniProt P06241). To be noted: at 0.1 µM.

Sequence of Serine/threonine-protein kinase Nek7 (Homo sapiens) (Q8TDX7 whole entry, looked up): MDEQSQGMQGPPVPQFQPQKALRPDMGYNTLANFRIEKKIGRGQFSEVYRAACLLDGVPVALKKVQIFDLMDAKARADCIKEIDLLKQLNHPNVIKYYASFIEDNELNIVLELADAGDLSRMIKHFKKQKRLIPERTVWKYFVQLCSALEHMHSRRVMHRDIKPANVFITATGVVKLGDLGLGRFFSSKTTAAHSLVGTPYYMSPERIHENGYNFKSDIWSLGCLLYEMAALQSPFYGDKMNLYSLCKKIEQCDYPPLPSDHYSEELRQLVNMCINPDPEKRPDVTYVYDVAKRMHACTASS
Sequence of Serine/threonine-protein kinase PLK1 (Homo sapiens) (P53350 whole entry): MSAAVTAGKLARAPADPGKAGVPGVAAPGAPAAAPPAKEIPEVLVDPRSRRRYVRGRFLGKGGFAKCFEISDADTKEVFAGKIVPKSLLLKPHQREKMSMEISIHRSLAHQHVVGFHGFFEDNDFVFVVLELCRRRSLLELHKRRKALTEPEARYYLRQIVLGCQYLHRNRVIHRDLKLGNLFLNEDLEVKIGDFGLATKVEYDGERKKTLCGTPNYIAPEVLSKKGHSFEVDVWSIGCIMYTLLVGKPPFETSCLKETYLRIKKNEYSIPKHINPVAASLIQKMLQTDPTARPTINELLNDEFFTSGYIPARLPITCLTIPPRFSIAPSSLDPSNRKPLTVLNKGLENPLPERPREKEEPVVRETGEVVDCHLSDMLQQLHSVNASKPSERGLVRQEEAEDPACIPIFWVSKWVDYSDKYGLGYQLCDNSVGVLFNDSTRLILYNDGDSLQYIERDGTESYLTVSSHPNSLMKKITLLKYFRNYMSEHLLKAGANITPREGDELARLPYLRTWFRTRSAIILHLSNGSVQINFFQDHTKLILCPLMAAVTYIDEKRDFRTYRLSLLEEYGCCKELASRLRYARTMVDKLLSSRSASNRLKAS
Sequence of Macrophage colony-stimulating factor 1 receptor (Homo sapiens) (P07333 whole entry): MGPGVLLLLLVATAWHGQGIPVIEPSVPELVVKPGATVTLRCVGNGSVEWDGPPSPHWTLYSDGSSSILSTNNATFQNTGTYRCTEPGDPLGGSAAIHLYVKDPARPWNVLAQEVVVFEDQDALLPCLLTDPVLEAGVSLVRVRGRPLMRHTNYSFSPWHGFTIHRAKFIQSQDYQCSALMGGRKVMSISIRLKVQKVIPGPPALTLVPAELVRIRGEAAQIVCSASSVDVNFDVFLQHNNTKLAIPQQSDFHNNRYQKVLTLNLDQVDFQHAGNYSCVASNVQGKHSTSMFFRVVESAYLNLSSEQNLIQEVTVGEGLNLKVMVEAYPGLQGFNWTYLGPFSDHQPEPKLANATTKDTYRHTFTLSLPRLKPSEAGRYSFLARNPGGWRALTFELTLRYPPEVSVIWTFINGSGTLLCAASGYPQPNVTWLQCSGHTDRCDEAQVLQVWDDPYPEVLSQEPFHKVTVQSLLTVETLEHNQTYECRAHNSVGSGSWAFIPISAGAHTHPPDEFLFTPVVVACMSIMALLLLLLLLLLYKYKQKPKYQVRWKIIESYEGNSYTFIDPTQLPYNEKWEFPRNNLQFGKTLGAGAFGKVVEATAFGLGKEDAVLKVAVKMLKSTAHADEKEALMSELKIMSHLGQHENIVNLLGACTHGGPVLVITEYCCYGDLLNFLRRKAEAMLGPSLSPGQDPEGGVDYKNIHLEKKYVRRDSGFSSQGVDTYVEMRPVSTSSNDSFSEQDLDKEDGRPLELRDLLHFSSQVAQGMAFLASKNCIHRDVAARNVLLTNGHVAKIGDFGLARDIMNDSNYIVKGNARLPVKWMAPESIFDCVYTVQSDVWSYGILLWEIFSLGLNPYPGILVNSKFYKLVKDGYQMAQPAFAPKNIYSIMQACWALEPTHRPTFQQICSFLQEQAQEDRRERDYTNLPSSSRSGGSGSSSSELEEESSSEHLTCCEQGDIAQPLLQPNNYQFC
Sequence of Vascular endothelial growth factor receptor 3 (Homo sapiens) (P35916 whole entry): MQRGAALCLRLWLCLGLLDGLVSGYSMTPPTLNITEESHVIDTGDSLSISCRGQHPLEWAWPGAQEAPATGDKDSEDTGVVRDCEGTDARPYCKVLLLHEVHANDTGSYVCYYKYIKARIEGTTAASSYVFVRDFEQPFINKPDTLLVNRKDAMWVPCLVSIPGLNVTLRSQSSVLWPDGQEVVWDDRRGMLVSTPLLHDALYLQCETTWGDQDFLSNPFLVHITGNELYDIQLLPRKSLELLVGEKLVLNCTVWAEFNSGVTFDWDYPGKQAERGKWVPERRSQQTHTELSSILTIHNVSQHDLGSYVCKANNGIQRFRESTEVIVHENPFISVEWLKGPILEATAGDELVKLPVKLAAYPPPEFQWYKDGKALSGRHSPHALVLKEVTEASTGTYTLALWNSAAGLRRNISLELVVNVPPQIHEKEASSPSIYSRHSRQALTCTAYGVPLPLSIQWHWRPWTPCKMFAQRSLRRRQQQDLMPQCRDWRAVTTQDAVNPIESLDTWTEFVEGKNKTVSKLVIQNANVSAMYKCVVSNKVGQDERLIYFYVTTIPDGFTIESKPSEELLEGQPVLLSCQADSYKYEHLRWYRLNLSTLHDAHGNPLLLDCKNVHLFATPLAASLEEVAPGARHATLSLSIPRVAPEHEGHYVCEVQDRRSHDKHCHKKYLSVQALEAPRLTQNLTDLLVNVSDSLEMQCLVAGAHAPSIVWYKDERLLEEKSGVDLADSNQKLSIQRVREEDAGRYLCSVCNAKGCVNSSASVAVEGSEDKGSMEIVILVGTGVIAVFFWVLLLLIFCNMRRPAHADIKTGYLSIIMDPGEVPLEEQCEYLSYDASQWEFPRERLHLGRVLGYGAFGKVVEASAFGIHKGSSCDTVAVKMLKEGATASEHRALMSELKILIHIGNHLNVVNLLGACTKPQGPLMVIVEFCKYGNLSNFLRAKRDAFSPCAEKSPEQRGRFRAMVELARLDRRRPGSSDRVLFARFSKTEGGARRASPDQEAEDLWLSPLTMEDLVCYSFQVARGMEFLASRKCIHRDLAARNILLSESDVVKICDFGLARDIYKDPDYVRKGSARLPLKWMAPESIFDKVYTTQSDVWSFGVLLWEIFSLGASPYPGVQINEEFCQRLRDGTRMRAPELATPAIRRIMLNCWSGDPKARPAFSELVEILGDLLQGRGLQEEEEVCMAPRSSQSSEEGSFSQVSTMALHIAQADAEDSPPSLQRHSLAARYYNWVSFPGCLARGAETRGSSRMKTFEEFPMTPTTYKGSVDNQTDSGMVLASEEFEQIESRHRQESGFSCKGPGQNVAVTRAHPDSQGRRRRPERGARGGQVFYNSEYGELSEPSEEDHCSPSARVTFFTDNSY
Sequence of Serine/threonine-protein kinase Nek6 (Homo sapiens) (Q9HC98 whole entry): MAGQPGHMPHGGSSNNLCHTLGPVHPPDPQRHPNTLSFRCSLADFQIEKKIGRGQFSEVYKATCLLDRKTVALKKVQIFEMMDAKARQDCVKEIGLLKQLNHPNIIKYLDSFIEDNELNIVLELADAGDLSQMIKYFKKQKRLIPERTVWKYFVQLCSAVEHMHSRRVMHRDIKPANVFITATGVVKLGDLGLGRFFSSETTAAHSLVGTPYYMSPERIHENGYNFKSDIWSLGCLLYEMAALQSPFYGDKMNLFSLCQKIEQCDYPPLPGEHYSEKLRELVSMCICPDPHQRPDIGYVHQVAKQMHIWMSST
Sequence of Tyrosine-protein kinase Fyn (Homo sapiens) (P06241 2-537 limits assumed): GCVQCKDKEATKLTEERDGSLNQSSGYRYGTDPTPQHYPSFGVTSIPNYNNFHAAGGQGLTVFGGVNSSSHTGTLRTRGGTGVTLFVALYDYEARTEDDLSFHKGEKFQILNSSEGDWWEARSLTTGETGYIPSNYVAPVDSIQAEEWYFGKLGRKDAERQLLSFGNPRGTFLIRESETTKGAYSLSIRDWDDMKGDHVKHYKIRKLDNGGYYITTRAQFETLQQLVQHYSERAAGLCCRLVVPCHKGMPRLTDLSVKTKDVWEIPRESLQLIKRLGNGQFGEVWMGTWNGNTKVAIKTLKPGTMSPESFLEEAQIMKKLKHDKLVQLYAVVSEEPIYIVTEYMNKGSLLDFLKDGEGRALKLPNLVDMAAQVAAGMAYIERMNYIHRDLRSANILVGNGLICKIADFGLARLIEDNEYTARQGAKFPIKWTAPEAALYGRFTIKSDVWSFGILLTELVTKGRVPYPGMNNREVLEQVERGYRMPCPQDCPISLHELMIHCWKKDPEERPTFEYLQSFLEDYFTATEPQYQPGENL

A word on the inhibition: it is the drop in the measured response relative to a control, in per cent. As for `Cc1cc(O)cc(C)c1/C=C/c1cncc(C(=O)N(C)C)c1`, the inhibition in assay [1] came to 2.2%; in [2] it was 2.11%; in assay [3] it was 5.18%; in assay [4] it was 2.6%; in assay [5] it was 3.87%; in assay [6], 2.43%. Moreover, the inhibition in assay [7] turned out to be 0.38%; in [8] it was 3.87%; in assay [9], 4.65%; in [10], 11.4%; in [11], 4.45%; in [12], 5.15%. For the same compound, the inhibition in [13] amounted to 3.62%; in [14], 1.2%; in assay [15], 5.04%; in [16], 4.71%; in assay [17], 3.92%; in assay [18], 1.52%. The inhibition in assay [19] turned out to be 5.32%; in assay [20], 3.23%.
Take `NS(=O)(=O)c1ccc(Nc2cc(-c3cccc(O)c3)n[nH]2)cc1`: the inhibition is 6.34% in assay [1]; 3.72% in assay [2]; 3.43% in assay [3]; 6.7% in assay [4]; 7.9% in assay [5]; 1.66% in [6]. Besides, the inhibition is -3.5% in [7]; 6.05% in [8]; 4.88% in assay [9]; 4.44% in assay [10]; 2.91% in assay [11]; 5.76% in assay [12]. Moreover, the inhibition in [13] was found to be 4.69%; in [14], 16%; in assay [15] it was 30.9%; in assay [16] it was 6.76%; in assay [17], 6.9%; in [18], 5.17%. For the same compound, the figures for the inhibition in assay [19] and in assay [20] were 15.4% and 4.67%, respectively.
